# Reference: PubChem BioAssay AID463082 (The Scripps Research Institute Molecular Screening Center, 2010)
# In all, about 330,000 compounds went through this assay and about 4,900 (1.5%) were called active. The list comes from a sample in which actives are over-represented; it also holds similar structures and randomly drawn compounds. Values without a mark were called inactive.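 Rule for the calls: active = inhibition above the mean inhibition across the screen plus 3 SD (cut at about 25% in these data); inactive = the rest.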
# Target: Platelet-activating factor acetylhydrolase (Homo sapiens) (UniProt Q13093)
# Experiment: inhibition of plasma PAF acetylhydrolase – biochemical, fluorescence polarization, human, primary screen (AID 463082);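 note: inhibitors block binding of the rhodamine activity-based probe so polarization drops; 0% = enzyme with DMSO and 100% = wells lacking pPAFAH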
# Conditions: recombinant pPAFAH, FP-rhodamine probe fluorescence polarization; at 3.39 µM; stronger effect = higher value
# Chain of Platelet-activating factor acetylhydrolase (Homo sapiens) (Q13093 whole entry, looked up): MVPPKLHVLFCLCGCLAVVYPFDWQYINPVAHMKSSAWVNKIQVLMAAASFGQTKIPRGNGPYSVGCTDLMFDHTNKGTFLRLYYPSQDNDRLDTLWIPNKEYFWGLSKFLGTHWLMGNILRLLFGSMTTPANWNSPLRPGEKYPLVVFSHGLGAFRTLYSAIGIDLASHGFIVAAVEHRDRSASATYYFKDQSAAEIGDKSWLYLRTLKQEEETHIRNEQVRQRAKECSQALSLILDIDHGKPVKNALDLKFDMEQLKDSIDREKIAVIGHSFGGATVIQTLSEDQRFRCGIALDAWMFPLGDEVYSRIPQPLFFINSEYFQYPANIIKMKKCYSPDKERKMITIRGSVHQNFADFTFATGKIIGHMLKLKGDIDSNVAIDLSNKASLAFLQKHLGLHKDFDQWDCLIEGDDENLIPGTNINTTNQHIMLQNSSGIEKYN
row,Compound,inhibition
1,COc1ccc(S(=O)(=O)N(C)CC(=O)N2CCCC2)cc1,-1%
2,O=C(COc1cccc2ccccc12)Nc1cc(S(=O)(=O)N2CCOCC2)ccc1N1CCOCC1,9.7%
3,O=C(OCCO)c1cc(Cl)c(C(=O)OCCO)cc1Cl,1.07%
4,CCOc1ccc(S(=O)(=O)Nc2ccc(C(=O)NCCCN3CCCC3=O)cc2)cc1,-4.42%
5,O=C(CNC(=O)C1COc2ccccc2O1)N/N=C/c1cc(Br)c(O)c(Br)c1 (stereo not given),26.3% (active)
6,Cc1cc(C)c(C(=O)CSc2nc(C)cc(=O)[nH]2)c(C)c1,8.8%
7,CC(Oc1cc2oc(=O)c3c(c2cc1Cl)CCCC3)C(=O)NCc1ccncc1 (stereo not given),7.32%
8,CCc1ccc(-c2nn(-c3ccccc3)cc2CSC(=N)N)cc1,3.9%
9,CC(=O)Nc1ccc(S(=O)(=O)N2CCN(C(=O)c3ccccc3F)CC2)cc1,-5.31%
10,CC1Cc2ccccc2N1S(=O)(=O)c1cccc(C(=O)OCC(=O)N2CCOCC2)c1 (stereo not given),8.16%
11,O=[N+]([O-])c1ccccc1SNc1ccccn1,3.58%
12,COC(=O)c1ccc(COc2ccc(/C=C/C(=O)c3ccc(OC)c(CSCC(=O)O)c3)cc2OC)cc1,28.7% (active)
13,CCN1C(=O)[C@@H]2[C@@H](c3ccc(-c4ccc(OC)cc4)c(OC)c3)N3CCC[C@@]3(C(=O)OC)[C@@H]2C1=O,2.25%
14,CCN(CC)C(=O)[C@H]1C[C@H](CC(=O)NCC23CC4CC(CC(C4)C2)C3)C(=O)N2CCc3c([nH]c4cc(CCC(=O)N(C)C)ccc34)[C@]12C,27.5% (active)
15,COc1cccc(/C=C2\Sc3ccc(C(=O)NCC4CCCO4)cc3N(C)C2=O)c1 (stereo not given),8.27%
16,Cc1nnc(SCC(=O)Nc2cccc(N)c2)n1-c1ccccc1,6.08%
17,COc1ccc2nc(SCc3ccccc3)nc(C)c2c1,3.07%
18,OC(CNCC1CCCO1)Cn1c2ccc(Br)cc2c2cc(Br)ccc21 (stereo not given),60% (active)
19,O=C(COC(=O)CNS(=O)(=O)c1ccc(F)c(F)c1F)NC1CCCC1,29.2% (active)
20,COc1ccc(OC)c(NC(=O)C2CCCN2S(=O)(=O)c2cccc3nsnc23)c1 (stereo not given),1.9%
21,O=C(CCCN1C(=O)/C(=C/c2ccco2)SC1=S)Nc1ccccc1,25.9% (active)
22,Cc1cccc(C(=O)O)c1[N+](=O)[O-],1.3%
23,O=C(Nc1cccc(S(=O)(=O)NC2=NCCC2)c1)C1CCCCC1,3.38%

row,Compound,inhibition
1,COc1ccc(/C=N/NC(=O)c2ccc3c(c2)OCCO3)c(OC)c1,11.5%
2,Cc1nn(C(C)CC(=O)O)c(C)c1C (stereo not given),1.08%
3,CC(=O)Nc1ccccc1OC(=O)N1CCOCC1,-0.96%
4,COc1cnc(-c2ccccn2)nc1Oc1ccc(C(C)(C)C)cc1,3.59%
5,COc1ccc(/C=C/C(=O)c2ccc(NS(=O)(=O)c3ccc(C)cc3)cc2)cc1O,23.6%
6,O=C(NC(=S)Nc1ccc(Cl)c(C(=O)O)c1)c1cncc(Br)c1,0.25%
7,O=C(CCCN1C(=O)/C(=C\c2ccco2)SC1=S)Nc1cccc2ccccc12,27.9% (active)
8,COc1ccccc1N1CC(C(=O)NCCN2C(=O)S/C(=C\c3cccnc3)C2=O)CC1=O (stereo not given),4.51%
9,COC(=O)CCCC1=CC2=CC(=O)C(C)(OC(=O)c3cccs3)C(=O)C2=CN1c1cccc(C#N)c1 (stereo not given),7.86%
10,CCc1cccc(C)c1NS(=O)(=O)c1c(C)nc2sccn2c1=O,1.67%
11,Cc1ccc(C2C3=C(Nc4[nH]n(-c5ccccc5)c(=O)c42)c2ccccc2C3=O)cc1 (stereo not given),34.5% (active)
12,CN=C1S/C(=C\c2c(OC)cc(OC)cc2OC)C(=O)N1C,-0.42%
13,O=C1N[C@H](Cc2c[nH]c3ccccc23)COC(=O)[C@H](Cc2ccc(F)cc2)C/C=C\C[C@H]1CC(=O)N(CCO)Cc1ccccc1,21.3%
14,COc1ccc2c(-c3ccccc3)cc(SCC(=O)N(C)C3CCS(=O)(=O)C3)nc2c1 (stereo not given),34% (active)
15,Cc1cc(O)c(C(=O)/C=C/c2c(F)c(F)c(F)c(F)c2F)c(=O)o1,27.7% (active)
16,O=C(NCc1cccc(Cl)c1)C1CCN(c2nnc(N3CCCC3=O)s2)CC1,3.53%
17,COCC1CCCN(Cc2nc(-c3ccc4c(c3)OCO4)no2)C1 (stereo not given),0.91%
18,CCC(C(=O)OCC(=O)Nc1ccc(C(=O)Nc2ccc(OC)cc2)cc1)c1ccccc1 (stereo not given),2.28%
19,CC(C)(C)C(=O)OCc1nc(-c2ccc(O)c(O)c2)cs1,27.5% (active)
20,COc1ccc(CNC(=O)/C(C#N)=C/c2cccc(OC)c2OC)cc1,-1.57%
21,Cc1ccc2c(c1)nnc1nnc(SCC(=O)O)n12,2.74%
22,COc1ccc(-c2csc(Cc3nc(O)cs3)n2)cc1,13%
23,COc1cc2ccccc2cc1C(=O)Nc1ccc(N2CCOCC2)cc1,11.2%

row,Compound,inhibition
1,COc1cccc(C(=O)N2CCCC(CCC(=O)NCc3ccc(F)c(F)c3)C2)c1 (stereo not given),1.9%
2,Cc1ccc(C(=O)CN2C(=O)NC3(CCc4ccccc43)C2=O)c(C)c1 (stereo not given),-8.87%
3,Cc1ccc(NC(=O)c2csc3c2CCCC3)cc1,1.78%
4,CCn1c(SCC(=O)Nc2sc(C)c(C)c2C#N)nnc1C1CC1,1.95%
5,CCOc1ccccc1NS(=O)(=O)c1c[nH]c(C(=O)OC)c1,-0.19%
6,Cc1cc(C)c(-c2c(O)c3ccccc3n(C)c2=O)c(C)c1,-0.19%
7,Cc1ccccc1C(=O)NC(=S)Nc1ccc(N2CCN(C(=O)c3ccccc3)CC2)cc1,8.73%
8,COc1ccc(N2CC(NS(=O)(=O)c3ccc4ccccc4c3)CC2=O)cc1 (stereo not given),4.81%
9,S=C(NCCc1ccccc1)NCC1CCCO1 (stereo not given),3.38%
10,O=C(C1CC(=O)N(c2ccc(Br)cc2)C1)N1CCCC1 (stereo not given),2.26%
11,O=[N+]([O-])c1cc(S(=O)(=O)CCCN2CCOCC2)ccc1F,0.16%
12,C=CCn1c(N)cc(=O)nc1SCC(=O)Nc1cccc2ccccc12,0.51%
13,CC(=O)Nc1ccc(Oc2ccc3c(c2)C(=O)NC3=O)cc1,-0.12%
14,CC/C(=N\NC(=O)c1ccccc1Cl)c1ccc(Br)s1,2.32%
15,COc1ccc(C(=O)/C=C/c2cccnc2)c(OC)c1,-1.82%
16,CCOC(=O)C1C(=O)OC2(CCCC2)C1C(=O)OCC (stereo not given),-0.69%
17,COc1ccc(OC)c(-c2csc(NC(=O)COC(=O)C3CC3)n2)c1,5.42%
18,CCN1/C(=C\c2ccc3ccccc3[n+]2CC)Sc2cc(C)ccc21,36.3% (active)
19,CCN1C(=O)/C(=C2/Sc3ccccc3N2CCCS(=O)(=O)O)SC1=S,28.1% (active)
20,CCc1nnc(SCc2cccc(F)c2)nc1CC,7.48%
21,COC(=O)c1cc(S(=O)(=O)N2CCN(c3cc(C)ccc3C)CC2)c[nH]1,-4.07%
22,Cc1ccc(-c2nn(-c3ccccc3)cc2/C=C2\SC(=S)N(CCCCCC(=O)O)C2=O)o1,31.3% (active)
23,CCc1ccc(CN(C)Cc2nc(Cc3ccccc3)no2)nc1,1.77%

row,Compound,inhibition
1,CC(C)C(O)C1CCN(Cc2nc(Cc3ccccc3Cl)no2)CC1 (stereo not given),1.22%
2,CC(C)n1cnc2c(NCc3ccccc3)cc(OCC3CCN(C)CC3)cc21,11.1%
3,Cc1ccc(C)c(NC(=S)NNC(=S)Nc2ccc(C(C)C)cc2)c1,22.5%
4,O=C(CC1C(=O)NCCN1CC(c1ccccc1)c1ccccc1)NCCc1cn[nH]c1 (stereo not given),7.44%
5,CCN1CCN(C(=O)C2CCN(S(=O)(=O)c3cc(Cl)ccc3Cl)CC2)CC1,3.87%
6,Cc1cc(=O)oc2c1ccc1ccccc12,1.01%
7,Cc1nnc(SCC(=O)N(C(C)C)C(C)C)nc1C,0.01%
8,NC(=O)c1ccsc1NC(=O)COC(=O)COc1ccc(C=O)cc1,7.9%
9,Cc1ccc(S(=O)(=O)N2CCN(C(=O)COC(=O)c3c(C)cc(C)cc3C)CC2)c(C)c1,0.75%
10,O=C(Nc1nnc(CCOCCOCCc2nnc(NC(=O)c3ccco3)s2)s1)c1ccco1,8.62%
11,COc1cc(/C=N/NC(=O)c2cc(C)n(-c3ccc(F)cc3)c2C)cc(OC)c1O,9.67%
12,O=c1c2c(-c3ccccc3)ccnc2[nH]n1-c1ccccc1,16.9%
13,Cc1cccc(-n2c(C)cc(/C=N/NC(N)=S)c2C)c1,-4.16%
14,COc1ccc(CCOC(=O)CNC(=O)c2ccc(Cl)cc2Cl)cc1,-0.13%
15,O=C(c1n[nH]c2c1CCC2)N1CCCC(Nc2cccc(F)c2)C1 (stereo not given),-0.4%
16,O=[N+]([O-])c1cc(Cl)cc(/C=N/NC(=S)Nc2cc(S(=O)(=O)N3CCOCC3)ccc2Cl)c1O,36.5% (active)
17,Cc1cccc(-c2nc(Nc3ccc(O)cc3)c3ccccc3n2)c1,26.7% (active)
18,O=C1C=C(c2cccc(Cl)c2O)C[C@@H](c2ccc(F)cc2)C1,4.07%
19,COc1ccc(N2CCN(C3CC(=O)N(c4ccc5c(c4)OCCO5)C3=O)CC2)cc1 (stereo not given),-4.08%
20,CC(=O)N1c2ccc(S(=O)(=O)NCCC(=O)N(C)C3CCCCC3)cc2CC1C (stereo not given),1.62%
21,COc1ccc(-c2cc(=O)oc3cc(OCC(=O)N(C)C4CCS(=O)(=O)C4)ccc23)cc1 (stereo not given),2.24%
